The values below come from PubChem BioAssay (NCATS).

Inconclusive results are not listed. Calls of active or inactive are those of the source. Calls come from the whole dose curve; as a rule, active = well fitted cell-killing curve with a large enough effect; inconclusive = small, poorly fitted or top-dose-only effect, or effect the other way; inactive = no such curve, though single readings can be large or run the other way.
Potency is the fitted concentration of half-maximal effect.

The experiment in a line: Viability qHTS for spleen associated tyrosine kinase inhibitor (SYKi) drug resistant MV4-11 cells (AID 1963824). Note: nearly all actives have a fitted effect of over 35% in size. The conditions noted are these: SYKi-resistant MV4-11 viability, CellTiter-Glo, 72 h; series mostly up to 45 µM; viability, % of control: at the top concentration. Put shortly:
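SYK-inhibitor-resistant MV4-11 AML cells were seeded at 500 per well onto compound and cultured 72 hours (37 °C, 5% CO2). CellTiter-Glo was then added, and after 10 min at room temperature, luminescence gave viability.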
On the technique in general: qHTS replaces the single test concentration by a dilution series.
As for `CCCCCCCCCCC(O)C1C=CC2C(=O)N(c3ccccc3)C(=O)C2N1Nc1ccc([N+](=O)[O-])cc1` (stereo not given), the Potency is 11.6 µM (active).

Regarding `CC1NC(=O)C(Cc2c[nH]c3ccccc23)NC1=O` (stereo not given), the “viability, % of control” value is 93.4% (inactive). `C[C@@]12CC[C@@H]3[C@@](CC[C@H]4[C@@]3(C)CCC[C@@]4(C)C(=O)O)(CC1=O)C2`: the “viability, % of control” value is 69.8% (inactive). Regarding `CC(Oc1cc(-n2cnc3ccc(CN4CCN(C)CC4)cc32)sc1C(N)=O)c1ccccc1C(F)(F)F` (stereo not given), the Potency was 0.461 µM (active). The same measure, in the same setting: in the case of `COc1cc(O)c2c(=O)c(O)c(-c3ccc(O)c(O)c3)oc2c1` it was 8.2 µM (active). As for `C/C=C(\C)C(=O)OCC1OC(OCC2OC(OC3(CO)OC(CO)C(O)C3O)C(O)C(O)C2O)C(O)C(O)C1O` (stereo not given), the “viability, % of control” value is 90.8% [at 17.3 µM] (inactive).

Turning to `COc1ccccc1Oc1c(NS(=O)(=O)c2ccc(C)cn2)nc(-c2ccncc2)nc1OC`, the “viability, % of control” value was 79.1% (inactive). For `O=C(Nc1ccc(Cl)cc1)c1ccccc1NCc1ccncc1`, the Potency was 11.6 µM (active). Take `C=C[C@](C)(CC/C=C(\C)C(=O)O)O[C@@H]1OC[C@H](O)[C@H](O)[C@H]1O`: the “viability, % of control” value was 81.4% (inactive). As to `C=C1C[C@]23C[C@@]1(O)CC[C@H]2[C@@]12C=C[C@H](O)[C@@](C)(C(=O)O1)[C@H]2[C@@H]3C(=O)O`, the “viability, % of control” value is 87.6% (inactive). As for `CC(=O)OC1C(O)CC2(C)C(CCC(C)C23Cc2c(O)cc(CO)c(C=O)c2O3)C1(C)C` (stereo not given), the Potency was 11.2 µM (active).

Turning to `C[C@@H]1O[C@@H](O[C@H]2[C@H](O[C@H]3CC[C@@]4(C)C(CC[C@]5(C)C4CC=C4[C@@H]6CC(C)(C)CC[C@]6(C(=O)O)CC[C@]45C)[C@]3(C)CO)OC[C@H](O)[C@@H]2O)[C@H](O)[C@H](O[C@@H]2OC[C@@H](O)[C@H](O)[C@H]2O)[C@H]1O` (stereo not given in full), the Potency is 4.91 µM (active). Regarding `Nc1cccc(CNC(=O)c2ccc(Oc3ccc(OCc4cccc(F)c4)cc3)nc2)c1`, the Potency is 16.4 µM (active). With `COC1OC(OC)C(O)(CCC2(C)C(C)CCC3(C)C2CC(O)C(O)C32CO2)C1O` (stereo not given), the “viability, % of control” value was 95.5% [at 17.3 µM] (inactive). Regarding `CC(C)n1cnc2c(Nc3cccc(Cl)c3)nc(NCCO)nc21`, the Potency is 1.84 µM (active). `COc1cc2ncnc(Nc3ccc(Oc4ccccc4)cc3)c2cc1OC`: the Potency was 0.291 µM (active). In the case of `CC[C@@H](C)[C@@H]1OC2(C=C[C@H]1C)C[C@@H]1C[C@H](C/C=C(\C)[C@H](O[C@H]3C[C@H](OC)[C@H](O[C@H]4C[C@H](OC)[C@H](NC(C)=O)[C@H](C)O4)[C@H](C)O3)[C@H](C)/C=C/C=C3\CO[C@H]4[C@H](O)C(C)=C[C@@H](C(=O)O1)[C@@]34O)O2` (stereo not given in full), the Potency was 2.27 µM (active). Regarding `CC(C)CC(=O)OC1OC=C(CO[C@@H]2O[C@H](CO)[C@@H](O)[C@H](O)[C@H]2O)C2CC(O)C(O)(CO)C12` (stereo not given in full), the “viability, % of control” value is 83% [at 17.3 µM] (inactive). `COc1ccc(C2(CNC(=O)[C@](C)(Cc3c[nH]c4ccccc34)NC(=O)Nc3ccc([N+](=O)[O-])cc3)CCCCC2)nc1`: the Potency was 20.6 µM (active). On to `C=C1CCC2C(C)(C(=O)O)CCCC2(C)C1CC/C(C)=C\CO` (stereo not given), for which the “viability, % of control” value is 71.8% (inactive). Turning to `COC(=O)C[C@H]1C(C)(C)[C@H](OC(=O)c2ccccc2)C2CC3=C4CC(=O)O[C@@H](c5ccoc5)[C@]4(C)CCC3[C@@]1(C)C2=O` (stereo not given in full), the Potency was 10 µM (active). For `COc1ccnc(CS(=O)c2nc3cc(OC(F)F)ccc3[nH]2)c1OC` (stereo not given), the “viability, % of control” value was 57.8% (inactive). Consider `COc1ccccc1NC(=O)Nc1ccc2ccccc2c1`, for which the Potency was 20.6 µM (active). The same measure, in the same setting: in the case of `N#Cc1ccc(Cn2cncc2CN2CCN(c3cccc(Cl)c3)C(=O)C2)cc1` it was 2.95 µM (active). The same measure, in the same setting: in the case of `CCOc1ccc(S(=O)(=O)N2CCCCCC2)c2ccccc12` it was 20.6 µM (active). Take `Cc1cc(Cn2cnc3c2CC(C(=O)O)N(C(=O)C(c2ccccc2)c2ccccc2)C3)ccc1N(C)C` (stereo not given): the “viability, % of control” value was 95.7% (inactive). In the case of `CCC(O)(C(=O)OCc1ccccc1NC(=O)CCC(=O)O)C(C)O` (stereo not given), the “viability, % of control” value was 93.6% (inactive). Consider `N#Cc1cnc2cnc(NCc3cccnc3)cc2c1Nc1ccc(F)c(Cl)c1`, for which the Potency was 3.66 µM (active). Turning to `C[C@@H]1CCCN1CCc1cc2cc(-c3ccc(C#N)cc3)ccc2o1`, the Potency is 20.6 µM (active). Consider `Cc1ccc(NS(=O)(=O)c2cc3c(cc2F)NC(=O)CC3)cc1Cl`, for which the Potency was 16.4 µM (active). For the molecule `Cc1cc(C)cc(Oc2ccc(CNC(=O)[C@H](C)N)cc2C)c1`, the Potency was 16.6 µM (active). As for `O=C(Nc1ccc(Cl)cc1)Nc1cccc(-c2cccc(N3CCCC3)n2)c1`, the Potency is 14.6 µM (active). Turning to `O=C(Nc1cccc(C(F)(F)F)c1)c1ccccc1NCc1ccncc1`, the Potency was 9.2 µM (active). Take `CO[C@H]1O[C@@H]2O[C@@]3(C)CCC4[C@H](C)CCC([C@H]1C)[C@]42OO3` (stereo not given in full): the Potency was 2.91 µM (active). Take `CC(C)c1c(O)ccc2c1CC[C@H]1C(C)(C)CCC[C@]21C`: the Potency was 16.4 µM (active). For `C/C=C(\C)C(=O)OC1C[C@@]2(COC(C)=O)O[C@H]2/C=C\[C@@]2(C)O[C@@H]2[C@H]2OC(=O)C(COC(C)=O)=C12` (stereo not given in full), the Potency was 4.47 µM (active). Take `COCC(c1ccc(C(F)(F)F)cc1)N1CCN(C2(C)CCN(C(=O)c3c(C)ncnc3C)CC2)CC1C` (stereo not given): the “viability, % of control” value was 76.1% (inactive). As for `COc1ccc2c(c1O[C@H]1CCNC1)CCC2`, the “viability, % of control” value is 70.4% (inactive). With `CC(=O)Nc1cccc(-c2csc(Nc3cc(C)ccn3)n2)c1`, the Potency is 16.4 µM (active).

Consider `C[C@@H](NC(=O)[C@H](O)c1cc(F)cc(F)c1)C(=O)N[C@@H]1C(=O)N(C)c2ccccc2-c2ccccc21`, for which the Potency is 18.4 µM (active).
